Assay results taken from PubChem BioAssay (NCI).
This is part of a sample that, as a whole, favours compounds with a hit. Of some 83,000 tested, about 20% had one in any assay.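 A percent growth of 40 corresponds to 60% growth inhibition; 0 means no net growth; -100 means all cells died. Active threshold: below 10.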 Values without a mark were called inactive. The source made the active and inactive calls.

Experiments:
Experiment in all cases: NCI-60 one-dose screen, 48 h (100 = growth as untreated, 0 = no growth, -100 = all killed)
Details in all cases: 10 µM unless noted
[1] = test system: T-47D breast
[2] = test system: BT-549 breast
[3] = test system: MDA-MB-435 melanoma
[4] = test system: SW-620 colon
[5] = test system: MCF7 breast
[6] = test system: HCT-116 colon
[7] = test system: KM12 colon
[8] = test system: HCC-2998 colon

SMILES	growth [1]	growth [2]	growth [3]	growth [4]	growth [5]	growth [6]	growth [7]	growth [8]
Cc1ccc(S(=O)(=O)OCCCOS(=O)(=O)c2ccc(C)cc2)cc1	99.3%	96.2%	101%	103%	91.2%	94.1%	99.1%	
CCCCNC(=O)Oc1ccc(/C(=C(/C)Cc2ccc(OC)cc2)c2ccc(OCCN3CCCCC3)cc2)cc1	37.9%	81.9%	67.8%	77.4%	26.9%	41.8%	73.6%	75.5%
COc1cc(OC)cc(-c2ccc(-c3ccc(C(=N)N)o3)o2)c1	49.3%	85.8%	-27.5% (active)	2.04% (active)	8.92% (active)	-8.08% (active)	17.6%	-36.8% (active)
CCOc1cccc(/C=N/NC(=O)c2cccc(Nc3ccnc(C(F)(F)F)c3)c2)c1O	27.6%	48.5%	34.4%	36.6%	17.4%	13%	38.9%	43.5%
COc1ccc(/C(C)=C(/c2ccc(OCCCN(C)C)cc2)c2ccc(OC(=O)c3ccccc3)cc2)cc1	49.7%	87%	85%	88.8%	31%	48.6%	75.2%	88.3%
CN1CCN(Cc2ccc(NC(=O)c3cncc(C#Cc4cnc5ccc(Cl)nn45)c3)cc2C(F)(F)F)CC1	10.4%	-6.27% (active)	-10.4% (active)	-2.63% (active)	-2.36% (active)	-12.6% (active)	-0.151% (active)	
N#CC1=C(N)Oc2ccc3ccccc3c2C1c1ccc([N+](=O)[O-])cc1 (stereo not given)	82.5%	91.7%	-51.3% (active)	100%	66%	85.5%	95.5%	
CC(C)(C)c1cc(Cl)c(O)c(CNCCO)c1	98.7%	109%	101%	86.4%	96.3%	99.1%	111%	104%
NC1(CO)COC(c2ccccc2)OC1 (stereo not given)	103%	124%	117%	111%	111%	115%	107%	
O=C(Nc1ccccc1[N+](=O)[O-])c1ccc(Cl)c(Cl)c1	54.9%	85.6%	102%	97.9%	52%	95%	96.8%	110%
CC(C)CCN(CCC(C)C)CC(O)c1cc2c(c3ccccc13)CCCC2 (stereo not given)	59%	103%	98.4%	59%	78.5%	50.5%	64.6%	
O=C(Nc1cc(Cl)ccc1O)c1cccc(Nc2ccnc(C(F)(F)F)c2)c1	10.8%	34.9%	31.2%	62.9%	26%	26.1%	36.5%	25.5%
O=C1NC(=O)/C(=C/c2c(-c3ccccc3)nc3sc(COc4ccccc4)nn23)S1	89.4%	92.8%	102%	105%	83.5%	89.3%	100%	107%
N[C@H]1CCC[C@@H]1NCCCCN1C(=O)c2cccc3cc([N+](=O)[O-])cc(c23)C1=O	57.5%	68.3%	53.2%	26.7%	19.7%	9.25% (active)	36.6%	
Cc1ccc(NC(=O)Cn2c(Br)nc3c2c(=O)n(C)c(=O)n3C)cc1	-10.5% (active)	0.261% (active)	54.2%	30%	13.2%	-21.5% (active)	63.8%	
COc1cc(-c2nc3cc(Cl)c(Cl)cc3[nH]2)ccc1OCC(=O)N=Nc1c(O)[nH]c2ccc(Cl)cc12	-4.31% (active)	12%	-57.7% (active)	-14.2% (active)	1.63% (active)	-16.2% (active)	9.24% (active)	-39.2% (active)
CCN1CCN(CCNc2nccc(-c3c(-c4ccc(F)c(OC)c4)nc4sccn34)n2)S1(=O)=O	87.3%	93.2%	26.6%	87.4%	50%	44.5%	74.2%	
O=C(NNc1cnccn1)c1nc2cc(F)ccc2n2cccc12	20%	32%	24.5%	19.6%	5.93% (active)	5.5% (active)	18.5%	
C#CCNC(=O)[C@]1(C)CCC[C@@]2(C)[C@H]1CC=C1C=C(C(C)C)CC[C@@H]12	85.2%	100%	104%	109%	85.6%	107%	100%	
COC(=O)c1c2c(c(C)[n+]([O-])c1C)C(=O)C(NCc1cccc(Cl)c1)=CC2=O	6% (active)	49.3%	-68.5% (active)	7.1% (active)	-36% (active)	1.18% (active)	17.7%	
CCN1C(=O)N(CC)C2C1NN=c1s/c(=C3\C(=O)N(CC(C)C)c4ccccc43)c(=O)n12 (stereo not given)	73.8%	17.5%	-16.4% (active)	33.9%	15.1%	11.9%	20.9%	
O=C(CN1CCCCCC1)Nc1nc2ccc(NCc3ccc(Cl)cc3)cc2s1	94.7%	92.6%	100%	97.9%	84.9%	75.8%	96.6%	
CCOC(=O)/C=C1\S/C(=N\Nc2cc(=O)[nH]c3ccccc23)N(c2ccccc2)C1=O	94.6%	98.4%	106%	101%	91.5%	98.5%	101%	110%
O=C(Nc1cnc(Nc2ccc(N3CCOCC3)nc2)nc1Oc1ccc(C(F)(F)F)cc1)c1ccncc1	72.9%	75.8%	91.3%	97.5%	77.3%	61.9%	91%	
CCN1C(=O)N(CC)C2Nn3c(s/c(=C\c4ccccc4Br)c3=O)=NC21 (stereo not given)	62.1%	19%	-62.1% (active)	17.4%	16.7%	11.2%	7.48% (active)	
O=C1/C(=C\c2ccccn2)c2ccccc2N1c1c(Cl)cccc1Cl	4.47% (active)	-17.7% (active)	-5.05% (active)	-56.9% (active)	2.29% (active)	-94.4% (active)	-2.11% (active)	
C/C(=N\O)c1ccc(NC(=O)CSc2nnc(-c3cc(-c4ccc(S(C)(=O)=O)cc4)nc4ccccc34)n2-c2ccccc2)cc1	63%	88.2%	93.5%	97.4%	85.6%	83.7%	81.9%	
CCN(CC)CCCN1C(=O)c2c(c(C)c3c(oc4ccc(O)cc43)c2C)C1=O	87.2%	96.6%	93.4%	-37% (active)	65.8%	-77.9% (active)	70.7%	
CCOC(=O)c1cnc2c(N=Nc3ccc(OC)cc3)c(N)nn2c1N	104%	120%	95%	101%	85.9%	101%	99.6%	
COc1cccc(NCc2nnc(Nc3ccc(Cl)cc3)c3ccccc23)c1	-8.49% (active)	-12.2% (active)	-10.3% (active)	11.9%	-1.96% (active)		-24.9% (active)	2.79% (active)
